# Test results reported in publication PMC7862700, “An all-to-all approach to the identification of sequence-specific readers for epigenetic DNA modifications on cytosine”.
# Legend:
# Assay in all cases: DAPPL (digital affinity profiling via proximity ligation, sequencing); 10 mM Tris-HCl pH 7.5, 50 mM NaCl, 1 mM DTT, 4% glycerol, room temperature, 30 min; GST-TFs on glutathione beads, 16-mer random dsDNA library, 0.1% formaldehyde crosslink after washing; high values mean tight binding
# Settings in all cases: protein: recombinant; tags: N-terminal GST; dsDNA, one strand shown
# FLI1 = molecular target: T1, FLI1 (Homo sapiens, UniProt Q01543 1-452)
# T1 sequence: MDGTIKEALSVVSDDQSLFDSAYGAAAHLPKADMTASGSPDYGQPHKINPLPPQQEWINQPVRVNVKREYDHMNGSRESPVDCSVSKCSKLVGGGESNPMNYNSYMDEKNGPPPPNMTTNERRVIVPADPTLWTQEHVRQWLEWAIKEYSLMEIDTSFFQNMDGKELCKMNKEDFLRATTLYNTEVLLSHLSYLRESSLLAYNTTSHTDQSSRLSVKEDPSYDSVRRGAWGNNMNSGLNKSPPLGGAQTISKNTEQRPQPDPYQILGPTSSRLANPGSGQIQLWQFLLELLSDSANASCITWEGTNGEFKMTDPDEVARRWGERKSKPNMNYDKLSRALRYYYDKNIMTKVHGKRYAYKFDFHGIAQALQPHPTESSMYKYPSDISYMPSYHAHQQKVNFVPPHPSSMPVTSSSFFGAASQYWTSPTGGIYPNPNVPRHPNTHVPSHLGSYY
# In short: (§1)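 Yeast served to express human transcription factors as GST fusions, which were then captured on glutathione beads and labelled with DNA barcodes. Pooled with a tag-only sample, they were incubated with 200 nmole of a 16-mer random double-stranded DNA library for 30 min at room temperature in Tris/NaCl/DTT/glycerol buffer, washed, crosslinked with 0.1% formaldehyde, ligated by proximity, amplified by PCR and sequenced. Dividing each hexamer's read frequency for a factor by its frequency for the tag-only sample gives the binding signal.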
# ELK1 = molecular target: T2, ELK1 (Homo sapiens, UniProt P19419 1-428)
# T2 sequence: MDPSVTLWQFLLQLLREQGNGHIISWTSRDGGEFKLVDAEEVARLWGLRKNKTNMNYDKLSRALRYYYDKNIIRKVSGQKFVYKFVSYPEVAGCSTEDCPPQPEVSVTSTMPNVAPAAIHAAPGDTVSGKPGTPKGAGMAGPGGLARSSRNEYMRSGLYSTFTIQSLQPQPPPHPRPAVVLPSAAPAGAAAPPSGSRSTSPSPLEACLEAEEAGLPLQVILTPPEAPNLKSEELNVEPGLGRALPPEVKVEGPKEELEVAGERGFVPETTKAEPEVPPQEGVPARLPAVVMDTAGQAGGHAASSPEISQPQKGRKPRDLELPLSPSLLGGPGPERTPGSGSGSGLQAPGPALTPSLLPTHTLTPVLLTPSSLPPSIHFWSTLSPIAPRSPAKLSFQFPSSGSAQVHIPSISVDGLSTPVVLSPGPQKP
# In short: as §1
# GABPA = molecular target: T3, GABPA (Homo sapiens, UniProt Q06546 1-454)
# T3 sequence: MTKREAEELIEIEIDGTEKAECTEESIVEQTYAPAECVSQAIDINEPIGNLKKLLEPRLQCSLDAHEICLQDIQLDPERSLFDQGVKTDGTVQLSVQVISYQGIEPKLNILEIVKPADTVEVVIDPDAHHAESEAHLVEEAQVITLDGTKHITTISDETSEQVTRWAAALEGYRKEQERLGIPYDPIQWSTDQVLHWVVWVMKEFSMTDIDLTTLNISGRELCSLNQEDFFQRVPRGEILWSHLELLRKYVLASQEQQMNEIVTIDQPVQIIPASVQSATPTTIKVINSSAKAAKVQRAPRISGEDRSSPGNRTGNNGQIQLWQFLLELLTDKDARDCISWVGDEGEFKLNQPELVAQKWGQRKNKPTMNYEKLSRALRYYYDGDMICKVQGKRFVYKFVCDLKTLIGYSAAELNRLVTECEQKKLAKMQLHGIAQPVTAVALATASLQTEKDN
# In short: as §1
# ERG = molecular target: T4, ERG (Homo sapiens, UniProt P11308 1-479)
# T4 sequence: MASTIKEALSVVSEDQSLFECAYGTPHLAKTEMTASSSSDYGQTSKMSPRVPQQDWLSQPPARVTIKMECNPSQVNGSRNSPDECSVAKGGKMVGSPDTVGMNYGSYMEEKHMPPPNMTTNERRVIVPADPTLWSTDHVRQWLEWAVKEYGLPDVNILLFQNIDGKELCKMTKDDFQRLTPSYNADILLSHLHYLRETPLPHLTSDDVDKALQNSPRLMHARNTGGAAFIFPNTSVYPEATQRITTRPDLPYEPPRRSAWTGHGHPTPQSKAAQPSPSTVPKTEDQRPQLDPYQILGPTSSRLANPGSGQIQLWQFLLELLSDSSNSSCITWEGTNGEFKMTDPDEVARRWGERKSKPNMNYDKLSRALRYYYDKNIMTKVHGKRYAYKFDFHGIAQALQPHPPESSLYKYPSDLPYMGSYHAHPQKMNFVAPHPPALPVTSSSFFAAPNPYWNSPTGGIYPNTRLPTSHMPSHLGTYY
# In short: as §1
# ELF1 = ELF1 (Homo sapiens, UniProt P32519 1-619)
# In short: as §1
# SPIC = molecular target: T5, SPIC (Homo sapiens, UniProt Q8N5J4 1-248)
# T5 sequence: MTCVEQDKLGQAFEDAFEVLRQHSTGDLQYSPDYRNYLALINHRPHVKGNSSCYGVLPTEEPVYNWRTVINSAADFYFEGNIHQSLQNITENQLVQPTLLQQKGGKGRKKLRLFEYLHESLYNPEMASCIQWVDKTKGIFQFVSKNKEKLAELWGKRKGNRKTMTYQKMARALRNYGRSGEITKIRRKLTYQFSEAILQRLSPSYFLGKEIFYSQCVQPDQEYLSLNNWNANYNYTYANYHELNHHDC
# In short: as §1
# ELF4 = ELF4 (Homo sapiens, UniProt Q99607 1-663)
# In short: as §1
# ELK4 = molecular target: T6, ELK4 (Homo sapiens, UniProt P28324-2 1-405)
# T6 sequence: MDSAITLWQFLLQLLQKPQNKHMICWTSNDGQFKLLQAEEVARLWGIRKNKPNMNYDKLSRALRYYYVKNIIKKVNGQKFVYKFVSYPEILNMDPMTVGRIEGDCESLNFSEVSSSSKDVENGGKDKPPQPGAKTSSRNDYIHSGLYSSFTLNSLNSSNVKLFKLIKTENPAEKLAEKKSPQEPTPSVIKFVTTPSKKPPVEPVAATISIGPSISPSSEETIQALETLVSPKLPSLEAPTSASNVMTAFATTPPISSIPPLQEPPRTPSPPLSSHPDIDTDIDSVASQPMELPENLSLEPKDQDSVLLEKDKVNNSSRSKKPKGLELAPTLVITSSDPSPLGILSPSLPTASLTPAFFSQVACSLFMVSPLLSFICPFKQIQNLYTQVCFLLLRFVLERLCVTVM
# In short: as §1
# ETS2 = molecular target: T7, ETS2 (Homo sapiens, UniProt P15036 1-469)
# T7 sequence: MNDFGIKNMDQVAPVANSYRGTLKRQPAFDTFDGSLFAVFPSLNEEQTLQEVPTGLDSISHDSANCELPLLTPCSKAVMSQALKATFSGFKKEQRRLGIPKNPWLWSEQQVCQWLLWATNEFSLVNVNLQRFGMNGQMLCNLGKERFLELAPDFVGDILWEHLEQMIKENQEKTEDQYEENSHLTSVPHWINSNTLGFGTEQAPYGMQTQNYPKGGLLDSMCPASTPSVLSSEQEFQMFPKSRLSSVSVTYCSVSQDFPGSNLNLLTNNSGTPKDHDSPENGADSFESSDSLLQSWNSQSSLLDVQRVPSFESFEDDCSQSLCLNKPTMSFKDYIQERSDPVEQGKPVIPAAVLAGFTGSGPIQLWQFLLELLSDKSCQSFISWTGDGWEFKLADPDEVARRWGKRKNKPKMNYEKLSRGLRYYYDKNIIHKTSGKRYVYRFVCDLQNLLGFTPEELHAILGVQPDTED
# In short: as §1
# ETV7 = molecular target: T8, ETV7 (Homo sapiens, UniProt Q9Y603 1-341)
# T8 sequence: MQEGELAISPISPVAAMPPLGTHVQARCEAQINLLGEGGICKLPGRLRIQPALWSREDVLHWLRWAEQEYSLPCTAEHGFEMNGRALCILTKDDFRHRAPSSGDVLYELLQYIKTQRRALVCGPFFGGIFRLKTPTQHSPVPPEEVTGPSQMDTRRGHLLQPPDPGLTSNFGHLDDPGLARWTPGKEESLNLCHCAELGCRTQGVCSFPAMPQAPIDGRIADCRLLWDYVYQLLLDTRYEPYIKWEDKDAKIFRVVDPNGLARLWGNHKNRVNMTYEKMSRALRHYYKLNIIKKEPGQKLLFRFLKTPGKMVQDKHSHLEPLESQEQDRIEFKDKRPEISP
# In short: as §1
# ETV3 = molecular target: T9, ETV3 (Homo sapiens, UniProt P41162-2 1-143)
# T9 sequence: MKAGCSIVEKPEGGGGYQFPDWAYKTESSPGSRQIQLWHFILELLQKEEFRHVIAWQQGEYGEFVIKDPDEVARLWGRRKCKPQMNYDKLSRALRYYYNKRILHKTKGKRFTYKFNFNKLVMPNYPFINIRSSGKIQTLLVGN
# In short: as §1
# EHF = molecular target: T10, EHF (Homo sapiens, UniProt Q9NZC4 1-300)
# T10 sequence: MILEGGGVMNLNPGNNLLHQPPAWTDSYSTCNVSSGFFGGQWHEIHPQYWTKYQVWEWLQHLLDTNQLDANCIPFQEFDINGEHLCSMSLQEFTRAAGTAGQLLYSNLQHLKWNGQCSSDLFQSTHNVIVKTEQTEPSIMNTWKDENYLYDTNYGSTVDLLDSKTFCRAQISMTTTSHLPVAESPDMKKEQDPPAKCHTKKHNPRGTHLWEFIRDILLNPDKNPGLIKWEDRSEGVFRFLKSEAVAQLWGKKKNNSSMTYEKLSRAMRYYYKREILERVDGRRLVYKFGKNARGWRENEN
# In short: as §1
# ELF3 = molecular target: T11, ELF3 (Homo sapiens, UniProt P78545 1-371)
# T11 sequence: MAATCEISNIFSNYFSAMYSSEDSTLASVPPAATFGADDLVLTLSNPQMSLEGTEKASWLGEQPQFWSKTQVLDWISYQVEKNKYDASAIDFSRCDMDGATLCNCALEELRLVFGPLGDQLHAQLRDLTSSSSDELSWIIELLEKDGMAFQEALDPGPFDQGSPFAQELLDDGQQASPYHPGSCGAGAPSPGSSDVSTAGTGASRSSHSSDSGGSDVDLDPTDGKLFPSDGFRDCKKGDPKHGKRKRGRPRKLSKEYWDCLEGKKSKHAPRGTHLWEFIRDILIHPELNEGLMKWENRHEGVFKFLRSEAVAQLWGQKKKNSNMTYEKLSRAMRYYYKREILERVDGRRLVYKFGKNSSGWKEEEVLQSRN
# In short: as §1
# ERF = molecular target: T12, ERF (Homo sapiens, UniProt P50548 1-548)
# T12 sequence: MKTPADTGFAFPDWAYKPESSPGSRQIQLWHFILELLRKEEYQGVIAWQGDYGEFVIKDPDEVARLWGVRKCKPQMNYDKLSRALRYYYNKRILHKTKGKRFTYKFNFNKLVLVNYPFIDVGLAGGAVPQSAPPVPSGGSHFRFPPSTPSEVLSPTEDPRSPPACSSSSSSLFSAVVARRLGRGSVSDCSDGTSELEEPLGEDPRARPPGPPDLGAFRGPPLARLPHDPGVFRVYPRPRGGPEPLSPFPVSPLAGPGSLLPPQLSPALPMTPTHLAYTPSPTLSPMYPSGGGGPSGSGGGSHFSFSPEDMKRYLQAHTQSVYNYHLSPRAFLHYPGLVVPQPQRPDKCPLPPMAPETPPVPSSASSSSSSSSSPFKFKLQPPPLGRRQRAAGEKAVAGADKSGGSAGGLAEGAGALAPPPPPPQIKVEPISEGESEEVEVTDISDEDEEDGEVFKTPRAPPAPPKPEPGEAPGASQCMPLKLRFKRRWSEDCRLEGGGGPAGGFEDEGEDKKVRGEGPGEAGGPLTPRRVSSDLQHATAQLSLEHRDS
# In short: as §1
# ETV3L = molecular target: T13, ETV3L (Homo sapiens, UniProt Q6ZN32 1-361)
# T13 sequence: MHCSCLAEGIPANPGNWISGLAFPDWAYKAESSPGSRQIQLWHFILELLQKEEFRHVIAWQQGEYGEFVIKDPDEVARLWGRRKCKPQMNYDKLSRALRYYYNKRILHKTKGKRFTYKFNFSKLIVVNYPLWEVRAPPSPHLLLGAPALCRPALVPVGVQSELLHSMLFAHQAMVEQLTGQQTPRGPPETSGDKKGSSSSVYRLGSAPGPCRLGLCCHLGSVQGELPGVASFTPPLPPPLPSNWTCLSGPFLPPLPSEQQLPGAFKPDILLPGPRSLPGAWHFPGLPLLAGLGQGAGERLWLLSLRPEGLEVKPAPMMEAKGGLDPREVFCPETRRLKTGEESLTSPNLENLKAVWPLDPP
# In short: as §1
# ETV6 = ETV6 (Homo sapiens, UniProt P41212 1-452)
# In short: as §1
# ELF4, sequence (Q99607 whole entry): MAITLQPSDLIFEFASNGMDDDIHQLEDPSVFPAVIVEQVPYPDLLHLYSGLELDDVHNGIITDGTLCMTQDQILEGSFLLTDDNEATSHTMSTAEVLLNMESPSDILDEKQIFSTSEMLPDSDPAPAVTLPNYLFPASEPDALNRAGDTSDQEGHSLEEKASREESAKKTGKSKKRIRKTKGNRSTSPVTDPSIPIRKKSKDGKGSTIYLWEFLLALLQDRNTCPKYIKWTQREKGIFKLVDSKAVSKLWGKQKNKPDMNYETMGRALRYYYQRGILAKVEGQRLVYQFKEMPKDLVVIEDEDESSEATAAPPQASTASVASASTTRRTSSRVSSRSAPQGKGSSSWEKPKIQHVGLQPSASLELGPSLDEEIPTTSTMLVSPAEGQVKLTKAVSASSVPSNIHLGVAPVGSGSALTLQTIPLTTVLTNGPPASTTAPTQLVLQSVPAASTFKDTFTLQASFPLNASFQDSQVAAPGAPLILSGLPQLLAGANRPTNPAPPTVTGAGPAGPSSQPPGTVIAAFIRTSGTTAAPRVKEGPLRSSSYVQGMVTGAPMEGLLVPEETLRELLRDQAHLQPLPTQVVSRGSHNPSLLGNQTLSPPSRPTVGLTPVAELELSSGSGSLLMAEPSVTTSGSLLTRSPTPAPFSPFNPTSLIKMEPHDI
# ELF1, sequence (P32519 whole entry): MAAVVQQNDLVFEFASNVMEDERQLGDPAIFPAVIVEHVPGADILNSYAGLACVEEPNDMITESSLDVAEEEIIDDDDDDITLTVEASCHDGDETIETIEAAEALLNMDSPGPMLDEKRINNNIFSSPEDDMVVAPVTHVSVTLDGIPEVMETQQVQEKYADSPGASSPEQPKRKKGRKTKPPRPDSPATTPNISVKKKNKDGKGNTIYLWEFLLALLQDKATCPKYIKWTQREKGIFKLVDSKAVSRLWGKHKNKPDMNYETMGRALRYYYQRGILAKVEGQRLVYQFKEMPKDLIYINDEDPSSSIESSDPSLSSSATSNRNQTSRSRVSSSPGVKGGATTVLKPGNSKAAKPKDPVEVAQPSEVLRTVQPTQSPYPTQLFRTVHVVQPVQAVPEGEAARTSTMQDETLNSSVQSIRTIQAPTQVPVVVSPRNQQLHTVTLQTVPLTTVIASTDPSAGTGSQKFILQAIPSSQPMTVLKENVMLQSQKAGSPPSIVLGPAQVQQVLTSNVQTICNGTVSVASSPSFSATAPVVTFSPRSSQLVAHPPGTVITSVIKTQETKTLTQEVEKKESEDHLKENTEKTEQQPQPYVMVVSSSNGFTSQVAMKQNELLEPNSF
# ETV6, sequence (P41212 whole entry): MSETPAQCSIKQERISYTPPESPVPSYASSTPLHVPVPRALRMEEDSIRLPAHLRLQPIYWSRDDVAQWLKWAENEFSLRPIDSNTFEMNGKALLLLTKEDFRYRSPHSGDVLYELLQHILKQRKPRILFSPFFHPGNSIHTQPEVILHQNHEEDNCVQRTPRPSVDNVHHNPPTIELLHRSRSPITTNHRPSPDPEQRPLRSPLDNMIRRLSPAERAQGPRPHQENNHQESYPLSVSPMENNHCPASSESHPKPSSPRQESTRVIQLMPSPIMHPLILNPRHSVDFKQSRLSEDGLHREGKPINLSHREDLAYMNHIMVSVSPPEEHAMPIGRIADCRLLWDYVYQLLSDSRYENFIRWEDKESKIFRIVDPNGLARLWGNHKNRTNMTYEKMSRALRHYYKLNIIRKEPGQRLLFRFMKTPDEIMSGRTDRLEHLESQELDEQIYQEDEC
Sequence,binding signal (FLI1),binding signal (ELK1),binding signal (GABPA),binding signal (ERG),binding signal (ELF1),binding signal (SPIC),binding signal (ELF4),binding signal (ELK4),binding signal (ETS2),binding signal (ETV7),binding signal (ETV3),binding signal (EHF),binding signal (ELF3),binding signal (ERF),binding signal (ETV3L),binding signal (ETV6)
TAAGCA,"1.08 fold enrichment (6-mer frequency, TF over GST control)","1.02 fold enrichment (6-mer frequency, TF over GST control)","1.08 fold enrichment (6-mer frequency, TF over GST control)","1.01 fold enrichment (6-mer frequency, TF over GST control)","1.07 fold enrichment (6-mer frequency, TF over GST control)","1.08 fold enrichment (6-mer frequency, TF over GST control)","1.03 fold enrichment (6-mer frequency, TF over GST control)","1.09 fold enrichment (6-mer frequency, TF over GST control)","1.07 fold enrichment (6-mer frequency, TF over GST control)","1.02 fold enrichment (6-mer frequency, TF over GST control)","1 fold enrichment (6-mer frequency, TF over GST control)",–,–,–,–,–
ACCTAG,"1.01 fold enrichment (6-mer frequency, TF over GST control)",–,"1.14 fold enrichment (6-mer frequency, TF over GST control)",–,"1.06 fold enrichment (6-mer frequency, TF over GST control)","1.01 fold enrichment (6-mer frequency, TF over GST control)","1.06 fold enrichment (6-mer frequency, TF over GST control)","1.08 fold enrichment (6-mer frequency, TF over GST control)","1.06 fold enrichment (6-mer frequency, TF over GST control)","1.11 fold enrichment (6-mer frequency, TF over GST control)",–,"1.04 fold enrichment (6-mer frequency, TF over GST control)","1.02 fold enrichment (6-mer frequency, TF over GST control)","1.06 fold enrichment (6-mer frequency, TF over GST control)","1.05 fold enrichment (6-mer frequency, TF over GST control)","1.02 fold enrichment (6-mer frequency, TF over GST control)"
